We go through six compounds from PubChem BioAssay (EPA / NIEHS).

Holding throughout (conditions): mRNA level, 48 h; actives raise or lower the signal
Read-out in assay [1]: Early growth response protein 1 (EGR1) transcription factor, EGR1 (gene 1958)
Briefly: LTEA_HepaRG_EGR1: Life Technologies and Expression Analysis (LTEA) Assay for Early growth response protein 1 (EGR1) transcription factor using HepaRG (AID 2283490). In outline:
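HepaRG, 48 h exposure, 8-pt half-log series from 100 uM, 0.5% DMSO vehicle; EGR1 transcript by TaqMan qRT-PCR (Fluidigm array), housekeeping-normalized; bidirectional fit relative to DMSO baseline.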

Read-out in assay [2]: Ezrin (EZR), EZR (gene 7430)
The experiment in a line: LTEA_HepaRG_EZR: Life Technologies and Expression Analysis (LTEA) Assay for Ezrin (EZR) using HepaRG (AID 2283491). The method in brief:
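EZR transcript levels came from Fluidigm qRT-PCR and were normalized to three housekeeping genes after 48 h chemical exposure of HepaRG cells. Dosing used an 8-point half-log series with a 100 uM top concentration in 0.5% DMSO, tested in duplicate; both directions were fitted versus vehicle.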

Read-out in assay [3]: Cytochrome P450 3A7 (Homo sapiens) (UniProt P24462)
The experiment in a line: LTEA_HepaRG_CYP3A7: Life Technologies and Expression Analysis (LTEA) Assay for CYP3A7 using HepaRG (AID 2283492). In outline: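 Human HepaRG liver cells, 48 h post-plating, switched to serum-free induction medium and exposed in duplicate for 48 h. Dosing: 100 uM top, half-log dilutions, 8 points, 0.5% DMSO vehicle. Read-out: CYP3A7 mRNA, gain or loss fitted against DMSO baseline.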

Read-out in assay [4]: CYP3A5 (gene 1577)
The experiment in a line: LTEA_HepaRG_CYP3A5: Life Technologies and Expression Analysis (LTEA) Assay for CYP3A5 using HepaRG (AID 2283493). The method in brief:
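Readout was CYP3A5 mRNA by qRT-PCR. HepaRG cultures were exposed for 48 h in serum-free induction medium to chemicals at up to 100 uM, and responses were fitted in both directions relative to DMSO vehicle.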

Read-out in assay [5]: Fatty Acid-Binding Protein 1 (FABP1), FABP1 (gene 2168)
Briefly: LTEA_HepaRG_FABP1: Life Technologies and Expression Analysis (LTEA) Assay for Fatty Acid-Binding Protein 1 (FABP1) using HepaRG (AID 2283494). The method in brief: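 qRT-PCR readout of FABP1 transcript (normalized to three housekeeping genes) after 48 h chemical exposure of HepaRG cells; eight concentrations, half-log steps, max 100 uM, 0.5% DMSO vehicle; gain or loss fitted relative to DMSO baseline.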

Read-out in assay [6]: Cytochrome P450 4A22 (Homo sapiens) (UniProt Q5TCH4)
Briefly: LTEA_HepaRG_CYP4A22: Life Technologies and Expression Analysis (LTEA) Assay for Cytochrome P450 4A22 (CYP4A22) using HepaRG (AID 2283495). In outline:
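Readout is CYP4A22 transcript induction or loss, quantified by qRT-PCR and normalized to ACTB, GAPDH and POLR2A. Human HepaRG cells receive test chemicals for 48 h at eight half-log concentrations from 100 uM in 0.5% DMSO.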

Read-out in assay [7]: Cytochrome P450 7A1 (Homo sapiens) (UniProt P22680)
Briefly: LTEA_HepaRG_CYP7A1: Life Technologies and Expression Analysis (LTEA) Assay for Cytochrome P450 7A1 (CYP7A1) using HepaRG (AID 2283496). In outline:
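Using 0.5% DMSO as vehicle and baseline, chemicals were tested in duplicate over an 8-point range from 100 uM on HepaRG cells for 48 h; qRT-PCR signals were normalised to ACTB, GAPDH and POLR2A.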

Read-out in assay [8]: Glutathione S-Transferase (GSTA2), GSTA2 (gene 2939)
Briefly: LTEA_HepaRG_GSTA2: Life Technologies and Expression Analysis (LTEA) Assay for Glutathione S-Transferase (GSTA2) using HepaRG (AID 2283497). The method in brief:
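qRT-PCR readout of GSTA2 transcript, normalized to three housekeeping genes, fitted bidirectionally against 0.5% DMSO baseline. Differentiated HepaRG cells received compound for 48 h at 8 concentrations (top 100 uM, half-log steps).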

Read-out in assay [9]: Glutamate-cysteine ligase catalytic (GCLC), GCLC (gene 2729)
Briefly: LTEA_HepaRG_GCLC: Life Technologies and Expression Analysis (LTEA) Assay for Glutamate-cysteine ligase catalytic (GCLC) using HepaRG (AID 2283498). The method in brief: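 HepaRG, 48 h exposure, 8-pt half-log series from 100 uM, 0.5% DMSO vehicle; TaqMan qRT-PCR for GCLC mRNA, housekeeping-normalized; bidirectional curve fit vs DMSO baseline.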

Read-out in assay [10]: Glutamate-cysteine ligase regulatory (GCLM), GCLM (gene 2730)
Briefly: LTEA_HepaRG_GCLM: Life Technologies and Expression Analysis (LTEA) Assay for Glutamate-cysteine ligase regulatory (GCLM) using HepaRG (AID 2283500). In outline: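 In this multiplexed HepaRG gene-expression assay, GCLM mRNA change after 48 h treatment (8 concentrations, max 100 uM) was scored against DMSO by bidirectional curve fitting.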

Read-out in assay [11]: Glutathione S-transferase M3 (GSTM3), GSTM3 (gene 2947)
Briefly: LTEA_HepaRG_GSTM3: Life Technologies and Expression Analysis (LTEA) Assay for Glutathione S-transferase M3 (GSTM3) using HepaRG (AID 2283501). In outline: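 HepaRG, plated 48 h, then serum-free induction medium; test chemical 48 h, duplicate; 100 uM top, half-log x8, 0.5% DMSO. Read-out: GSTM3 mRNA (TaqMan qRT-PCR, Fluidigm array). Bidirectional fit vs DMSO.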

Read-out in assay [12]: Heat shock 70 kDa protein 1 (HSPA1A), gene 3303
Briefly: LTEA_HepaRG_HSPA1A: Life Technologies and Expression Analysis (LTEA) Assay for Heat shock 70 kDa protein 1 (HSPA1A) using HepaRG (AID 2283502). The method in brief: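 An oxidative-stress marker readout: HepaRG cells treated 48 h in duplicate with an eight-point series (highest 100 uM) had HSPA1A mRNA quantified by TaqMan qRT-PCR. Activity was fitted in both directions using 0.5% DMSO as baseline.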

Read-out in assay [13]: Hypoxia-inducible factor 1-alpha (Homo sapiens) (UniProt Q16665)
Briefly: LTEA_HepaRG_HIF1A: Life Technologies and Expression Analysis (LTEA) Assay for Hypoxia-inducible factor 1 (HIF1A) Trancription factor using HepaRG (AID 2283503).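 Note: HIF1A transcript by TaqMan qRT-PCR normalized to ACTB GAPDH and POLR2A.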 In outline: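 Gain- or loss-of-signal HIF1A mRNA changes are fitted against a DMSO baseline. HepaRG cultures receive eight concentrations, highest 100 uM, for 48 h in serum-free induction medium with 0.5% DMSO.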

Read-out in assay [14]: 3-Hydroxy-3-Methylglutaryl-CoA Synthase 2 (HMGCS2), HMGCS2 (gene 3158)
Briefly: LTEA_HepaRG_HMGCS2: Life Technologies and Expression Analysis (LTEA) Assay for 3-Hydroxy-3-Methylglutaryl-CoA Synthase 2 (HMGCS2) using HepaRG (AID 2283504). In outline:
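HepaRG, plated 48 h then switched to serum-free induction media; cmpd 8-pt, max 100 uM, 1/2-log, 0.5% DMSO, n=2, 48 h. HMGCS2 mRNA by Fluidigm TaqMan qRT-PCR, ACTB/GAPDH/POLR2A norm; bidirectional fit vs DMSO.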

Read-out in assay [15]: HGF (gene 3082)
The experiment in a line: LTEA_HepaRG_HGF: Life Technologies and Expression Analysis (LTEA) Assay for Hepatocyte Growth Facto (HGF) using HepaRG (AID 2283505). The method in brief:
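Read-out is HGF transcript level by qRT-PCR, normalized to three housekeeping genes, fitted bidirectionally against 0.5% DMSO vehicle. Human HepaRG cells received test chemicals for 48 h at up to 100 uM.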

Read-out in assay [16]: Insulin Like Growth Factor 1 (IGF1), IGF1 (gene 3479)
Briefly: LTEA_HepaRG_IGF1: Life Technologies and Expression Analysis (LTEA) Assay for Insulin Like Growth Factor 1 (IGF1) using HepaRG (AID 2283506). In outline:
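Endpoint: IGF1 mRNA change by qRT-PCR, housekeeping-normalized, fitted bidirectionally relative to 0.5% DMSO vehicle. Human HepaRG cells were treated 48 h in serum-free induction medium, eight half-log concentrations topping at 100 uM.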

Read-out in assay [17]: Intercellular Adhesion Molecule 1 (ICAM1), ICAM1 (gene 3383)
The experiment in a line: LTEA_HepaRG_ICAM1: Life Technologies and Expression Analysis (LTEA) Assay for Intercellular Adhesion Molecule 1 (ICAM1) using HepaRG (AID 2283507). In outline:
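Readout is qRT-PCR mRNA level, normalized to three housekeeping genes and fitted bidirectionally against 0.5% DMSO vehicle. Human HepaRG cultures received compound for 48 h, top concentration 100 uM with half-log dilutions.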

Read-out in assay [18]: Interleukin 6 (IL6), IL6 (gene 3569)
The experiment in a line: LTEA_HepaRG_IL6: Life Technologies and Expression Analysis (LTEA) Assay for Interleukin 6 (IL6) using HepaRG (AID 2283509). The method in brief: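 qRT-PCR read-out of IL6 transcript, normalized to three housekeeping genes, after 48 h chemical exposure of HepaRG cells; 8-point half-log series, top 100 uM, 0.5% DMSO vehicle. Bidirectional curve fitting against DMSO baseline.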

Read-out in assay [19]: Insulin-like growth factor-binding protein 1 (IGFBP1), IGFBP1 (gene 3484)
The experiment in a line: LTEA_HepaRG_IGFBP1: Life Technologies and Expression Analysis (LTEA) Assay for Insulin-like growth factor-binding protein 1 (IGFBP1) using HepaRG (AID 2283508). The method in brief:
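Thawed HepaRG cells are plated for 48 h, switched to serum-free induction medium, then dosed in duplicate for another 48 h (100 uM top, half-log steps). Lysates in RLT go to qRT-PCR, and gain or loss of signal is fitted relative to vehicle.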

Values joined by “and” are separate entries in the source; they are usually repeats but may differ in a detail not shown here. Equal entries are not always repeated. A structure can be active in one record and inactive in another. Active and inactive are the calls of the source. Rule for the calls: active = hit-call score of the fitted dose curve at least 0.9, where 1 is the maximum; inactive = score below 0.9.

Chain of Hypoxia-inducible factor 1-alpha (Homo sapiens) (Q16665 whole entry, looked up): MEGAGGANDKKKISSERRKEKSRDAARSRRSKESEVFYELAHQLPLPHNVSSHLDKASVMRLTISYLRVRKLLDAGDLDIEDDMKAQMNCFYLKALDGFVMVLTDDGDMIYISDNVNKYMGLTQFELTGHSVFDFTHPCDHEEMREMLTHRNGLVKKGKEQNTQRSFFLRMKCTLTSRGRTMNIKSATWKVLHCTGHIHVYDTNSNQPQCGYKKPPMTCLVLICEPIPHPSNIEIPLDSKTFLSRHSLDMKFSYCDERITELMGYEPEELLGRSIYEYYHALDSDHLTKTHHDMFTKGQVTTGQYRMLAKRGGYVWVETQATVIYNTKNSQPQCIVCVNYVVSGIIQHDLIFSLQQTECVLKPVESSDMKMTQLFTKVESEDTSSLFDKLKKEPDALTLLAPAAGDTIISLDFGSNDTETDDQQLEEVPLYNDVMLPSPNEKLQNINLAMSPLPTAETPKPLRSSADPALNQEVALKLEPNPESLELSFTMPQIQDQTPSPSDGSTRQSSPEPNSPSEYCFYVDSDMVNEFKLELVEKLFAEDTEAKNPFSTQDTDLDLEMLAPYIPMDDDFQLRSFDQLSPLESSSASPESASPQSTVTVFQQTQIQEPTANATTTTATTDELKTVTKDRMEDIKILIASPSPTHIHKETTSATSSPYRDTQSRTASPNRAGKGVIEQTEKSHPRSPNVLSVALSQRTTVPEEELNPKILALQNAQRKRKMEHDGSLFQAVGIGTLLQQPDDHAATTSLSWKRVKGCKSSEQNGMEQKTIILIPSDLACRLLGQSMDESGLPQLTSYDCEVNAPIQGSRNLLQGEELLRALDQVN
Chain of Cytochrome P450 3A7 (Homo sapiens) (P24462 whole entry, looked up): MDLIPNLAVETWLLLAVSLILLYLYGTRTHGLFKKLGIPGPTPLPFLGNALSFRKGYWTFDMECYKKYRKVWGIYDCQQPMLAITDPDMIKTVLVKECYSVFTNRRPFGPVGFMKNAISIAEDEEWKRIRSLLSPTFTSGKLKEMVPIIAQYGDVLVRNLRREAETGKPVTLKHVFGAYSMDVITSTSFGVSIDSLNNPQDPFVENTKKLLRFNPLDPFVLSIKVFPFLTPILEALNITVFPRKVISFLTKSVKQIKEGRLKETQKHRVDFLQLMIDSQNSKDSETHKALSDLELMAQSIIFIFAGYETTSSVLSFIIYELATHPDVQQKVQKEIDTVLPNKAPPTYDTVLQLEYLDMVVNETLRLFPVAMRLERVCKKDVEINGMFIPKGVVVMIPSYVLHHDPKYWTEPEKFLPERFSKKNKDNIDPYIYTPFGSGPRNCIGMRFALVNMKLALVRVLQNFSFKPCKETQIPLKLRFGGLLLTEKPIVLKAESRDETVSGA

By AC50 is commonly meant the concentration giving half of the maximal activity seen. Consider `O=C(O)C(F)(F)C(F)(F)C(F)(F)C(F)(F)C(F)(F)C(F)(F)C(F)(F)F`, for which the AC50 in assay [1] is 12.1 µM (active); in [3], 22.1 µM (active) and 9.92 µM (active); in assay [5], 11 µM (active) and 8 µM (active); in [6], 6.42 µM (active) and 5.96 µM (active); in [12], 50 µM (active); in assay [14] it was 15.2 µM (active) and 7.54 µM (active). Further, the outcome in [1], in assay [2], in assay [4], in assay [7], in assay [8] and in [9] was inactive. Moreover, the call in assay [10], in assay [11], in assay [12], in assay [13], in assay [15] and in assay [16] was inactive. For the same compound, the outcome in assay [17] and in assay [18] was inactive.
On to `CC[C@H](C)[C@H]1O[C@]2(C=C[C@@H]1C)C[C@@H]1C[C@@H](C/C=C(\C)[C@@H](O[C@H]3C[C@H](OC)[C@@H](O[C@H]4C[C@H](OC)[C@@H](O)[C@H](C)O4)[C@H](C)O3)[C@@H](C)/C=C/C=C3\CO[C@@H]4[C@H](O)C(C)=C[C@@H](C(=O)O1)[C@]34O)O2` (tested in a mixture with another compound), for which the compound was called inactive in [1], in [3] and in assay [15]. Further, the AC50 in assay [2] was 7.92 µM (active); in assay [4], 6 µM (active); in assay [5], 8.68 µM (active); in assay [6], 10.2 µM (active); in assay [7], 15 µM (active); in assay [8], 7.88 µM (active). Also, the AC50 in [9] was 7.09 µM (active); in assay [10], 7.66 µM (active); in assay [11] it was 9.57 µM (active); in assay [12], 44.2 µM (active); in assay [13], 19 µM (active); in [14] it was 16.2 µM (active). In addition, the AC50 was 16 µM (active) in [16], 13.6 µM (active) in assay [17] and 18.6 µM (active) in assay [18].
On to `O=[N+]([O-])c1c(Cl)c(Cl)c(Cl)c(Cl)c1Cl`, for which the compound was classed as inactive in [1], in assay [2], in assay [3], in assay [4], in assay [6] and in assay [7]. Moreover, the compound was classed as inactive in [8], in [9], in [10], in assay [11], in assay [12] and in assay [13]. The outcome in assay [14], in [15], in assay [17] and in assay [19] was inactive. Moreover, the AC50 in assay [5] was 50 µM (active); in [16], 50 µM (active); in assay [18], 9.92 µM (active).
With `CCN(CC)C(=O)SCc1ccc(Cl)cc1`, the outcome in [1], in [2], in assay [3], in [4], in [6] and in assay [7] was inactive. For the same compound, the outcome in assay [8], in [9], in [10], in assay [11], in assay [12] and in [13] was inactive. In addition, the outcome in assay [14], in [15], in assay [16], in assay [17] and in assay [18] was inactive. Also, the AC50 in assay [5] was 15.4 µM (active).
As to `CNC(=O)CSP(=S)(OC)OC`, the call in assay [1], in assay [2], in [3], in assay [4], in assay [5] and in assay [6] was inactive. Also, the compound was called inactive in assay [7], in assay [8], in assay [9], in [10], in assay [11] and in [12]. Also, the result in [13], in [14], in [15], in [16], in assay [17] and in assay [18] was inactive.
Regarding `O=C(O)COc1ccc(Cl)cc1Cl`, the call in [1], in assay [2], in assay [4], in [5], in assay [6] and in assay [7] was inactive. For the same compound, the result in assay [8], in assay [9], in assay [10], in assay [11], in assay [12] and in assay [13] was inactive. Moreover, the compound was classed as inactive in assay [14], in [15], in [16], in [17] and in assay [18]. Besides, the AC50 in assay [3] was 27.7 µM (active).
